# Data from PubChem BioAssay (EPA / NIEHS).
# Calls of active or inactive are those of the source. Rule for the calls: active = hit-call score of the fitted dose curve at least 0.9, where 1 is the maximum; inactive = score below 0.9.
# Columns and labels:
# [1] = target: Bile acid receptor (Homo sapiens) (UniProt Q96RI1); experiment: ATG_IR1_CIS: Attagene CIS-FACTORIAL HepG2 Assay for human Nuclear Receptor Subfamily 1 Group H Member 4 (NR1H4), IR1 submotif (AID 2282946); details: IR1 reporter transcription, actives raise or lower the signal
# Sequence of Bile acid receptor (Homo sapiens) (Q96RI1 whole entry, looked up): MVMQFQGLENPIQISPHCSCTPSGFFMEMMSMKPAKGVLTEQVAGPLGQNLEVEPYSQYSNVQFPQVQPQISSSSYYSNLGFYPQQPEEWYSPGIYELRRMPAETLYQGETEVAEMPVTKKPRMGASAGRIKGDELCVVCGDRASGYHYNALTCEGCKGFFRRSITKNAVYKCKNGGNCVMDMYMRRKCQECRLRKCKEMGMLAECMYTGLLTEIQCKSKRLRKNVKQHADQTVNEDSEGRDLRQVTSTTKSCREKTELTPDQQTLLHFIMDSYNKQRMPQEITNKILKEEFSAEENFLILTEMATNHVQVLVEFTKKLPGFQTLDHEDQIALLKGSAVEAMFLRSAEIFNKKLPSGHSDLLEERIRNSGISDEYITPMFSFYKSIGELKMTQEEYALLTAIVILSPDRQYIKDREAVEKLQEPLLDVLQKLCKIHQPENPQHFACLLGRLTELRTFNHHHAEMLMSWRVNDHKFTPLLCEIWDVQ
# In short: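 Readout: reporter transcript levels by RT-PCR with fluorescent capillary electrophoresis, from HepG2 cells transiently transfected with multiplexed cis-regulated reporters and dosed 24 h. Gain- or loss-of-signal fitted versus DMSO negative control.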
# [2] = ATG_GRE_CIS: Attagene CIS-FACTORIAL HepG2 Assay for human Glucocorticoid Response Elements (GRE) (AID 2282947); details: HepG2 GRE cis-reporter, Attagene multiplex mRNA; actives raise or lower the signal
# In short: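 Cells (HepG2) bearing transfected cis-promoter reporter transcription units were treated with chemical for 24 hours. Reporter mRNA was measured via RT-PCR with capillary electrophoresis, and activity was fitted in both directions relative to DMSO.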
# [3] = ATG_ISRE_CIS: Attagene CIS-FACTORIAL HepG2 Assay for human Interferon Regulatory Factor 1 (IRF1) binding to an Interferon-Stimulated Response Element (ISRE) (AID 2282948); details: HepG2 ISRE cis-reporter (Attagene), mRNA transcription readout; actives raise or lower the signal
# In short: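 Multiplexed mRNA reporter readout in human liver HepG2 cells: cis-element-driven reporters transfected, compound added for 24 h, transcripts amplified, fluorescently labelled and sized by capillary electrophoresis; curve fitting bidirectional against DMSO.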
# [4] = ATG_M_32_CIS: Attagene CIS-FACTORIAL HepG2 Assay for M32 Transcription Factor (Internal Marker) (AID 2282949); details: HepG2 Attagene cis-factorial M32 reporter, mRNA; actives raise or lower the signal;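 note: background control marker of the multiplexed CIS panel rather than a real target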
# In short: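 HepG2 human liver cells transiently transfected with cis-promoter-driven multiple reporter transcription units, dosed 24 h. Reporter mRNA quantified by RT-PCR, FAM-labelled primer extension, HpaI digest and capillary electrophoresis; bidirectional fit versus DMSO baseline.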
# [5] = ATG_M_06_CIS: Attagene CIS-FACTORIAL HepG2 Assay for M06 Transcription Factor (Internal Marker) (AID 2282950); details: HepG2 Attagene CIS-FACTORIAL M06 internal marker reporter; actives raise or lower the signal
# In short: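 Internal background marker within multiplexed cis-reporter HepG2 system. Cells transiently transfected, dosed 24 h; reporter mRNA measured by RT-PCR, HpaI digestion and capillary electrophoresis. Bidirectional fit relative to DMSO.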
# [6] = target: Hypoxia-inducible factor 1-alpha (Homo sapiens) (UniProt Q16665); experiment: ATG_HIF1a_CIS: Attagene CIS-FACTORIAL HepG2 Assay for human Hypoxia Inducible Factor 1 (HIF1A) (AID 2282951); details: HepG2 Attagene cis-factorial HIF1a reporter transcription; actives raise or lower the signal
# Sequence of Hypoxia-inducible factor 1-alpha (Homo sapiens) (Q16665 whole entry, looked up): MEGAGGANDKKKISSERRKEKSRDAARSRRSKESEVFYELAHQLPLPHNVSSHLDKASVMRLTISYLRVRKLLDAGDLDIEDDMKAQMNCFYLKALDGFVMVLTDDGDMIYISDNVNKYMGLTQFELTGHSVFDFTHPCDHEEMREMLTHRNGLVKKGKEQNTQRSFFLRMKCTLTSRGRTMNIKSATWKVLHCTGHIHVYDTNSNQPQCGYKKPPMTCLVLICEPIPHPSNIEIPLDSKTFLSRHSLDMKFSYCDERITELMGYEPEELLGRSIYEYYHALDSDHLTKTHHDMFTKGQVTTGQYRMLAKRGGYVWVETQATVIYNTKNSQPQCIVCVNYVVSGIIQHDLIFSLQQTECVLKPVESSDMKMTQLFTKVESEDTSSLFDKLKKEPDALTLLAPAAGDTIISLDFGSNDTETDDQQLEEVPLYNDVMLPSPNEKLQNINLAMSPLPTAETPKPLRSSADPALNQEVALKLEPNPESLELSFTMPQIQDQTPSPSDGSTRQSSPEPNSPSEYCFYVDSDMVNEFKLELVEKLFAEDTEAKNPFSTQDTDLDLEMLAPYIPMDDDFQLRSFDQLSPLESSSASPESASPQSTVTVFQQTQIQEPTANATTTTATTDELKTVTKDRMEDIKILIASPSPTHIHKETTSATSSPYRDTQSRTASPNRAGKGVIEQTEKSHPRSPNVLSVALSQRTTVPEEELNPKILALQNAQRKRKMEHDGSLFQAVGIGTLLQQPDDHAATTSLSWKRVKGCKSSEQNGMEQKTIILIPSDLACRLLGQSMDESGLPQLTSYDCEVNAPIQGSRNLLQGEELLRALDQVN
# In short: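 HepG2 cells transiently transfected with multiplexed cis-promoter reporter units; reporter mRNA read 24 h after dosing by RT-PCR, 6-FAM primer-extension labelling, HpaI digestion and capillary electrophoresis. Bidirectional fit versus DMSO baseline.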
# [7] = target: Hepatocyte nuclear factor 6 (Homo sapiens) (UniProt Q9UBC0); experiment: ATG_HNF6_CIS: Attagene CIS-FACTORIAL HepG2 Assay for human Hepatocyte Nuclear Factor 6 (HNF6) (AID 2282952); details: HepG2 Attagene cis-factorial HNF6 reporter transcription; actives raise or lower the signal
# Sequence of Hepatocyte nuclear factor 6 (Homo sapiens) (Q9UBC0 whole entry, looked up, the tested form may be a part): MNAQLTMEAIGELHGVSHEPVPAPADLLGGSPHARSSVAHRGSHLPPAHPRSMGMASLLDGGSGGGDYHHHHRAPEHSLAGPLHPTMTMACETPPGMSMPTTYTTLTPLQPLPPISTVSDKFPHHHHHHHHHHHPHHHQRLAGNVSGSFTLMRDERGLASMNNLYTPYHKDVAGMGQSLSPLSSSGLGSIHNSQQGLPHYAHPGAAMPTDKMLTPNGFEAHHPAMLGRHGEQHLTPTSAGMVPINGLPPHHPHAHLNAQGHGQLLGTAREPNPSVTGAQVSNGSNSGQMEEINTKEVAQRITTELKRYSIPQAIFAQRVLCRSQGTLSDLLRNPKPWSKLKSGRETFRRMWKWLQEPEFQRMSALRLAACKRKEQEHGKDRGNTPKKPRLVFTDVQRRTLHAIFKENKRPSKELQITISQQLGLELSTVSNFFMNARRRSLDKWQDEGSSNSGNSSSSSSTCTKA
# In short: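 First, HepG2 cells were transfected with the multiplexed cis reporter library and dosed with chemical for 24 h. Next, RNA was reverse-transcribed, PCR-amplified and fluorescently labelled. Finally, HpaI-digested fragments were read by capillary electrophoresis.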
# [8] = target: Heat shock factor protein 1 (Homo sapiens) (UniProt Q00613); experiment: ATG_HSE_CIS: Attagene CIS-FACTORIAL HepG2 Assay for human Heat Shock Transcription Factor 1 (HSE) (AID 2282953); details: HepG2 HSE cis-reporter, Attagene RNA transcription; actives raise or lower the signal
# Sequence of Heat shock factor protein 1 (Homo sapiens) (Q00613 whole entry, looked up): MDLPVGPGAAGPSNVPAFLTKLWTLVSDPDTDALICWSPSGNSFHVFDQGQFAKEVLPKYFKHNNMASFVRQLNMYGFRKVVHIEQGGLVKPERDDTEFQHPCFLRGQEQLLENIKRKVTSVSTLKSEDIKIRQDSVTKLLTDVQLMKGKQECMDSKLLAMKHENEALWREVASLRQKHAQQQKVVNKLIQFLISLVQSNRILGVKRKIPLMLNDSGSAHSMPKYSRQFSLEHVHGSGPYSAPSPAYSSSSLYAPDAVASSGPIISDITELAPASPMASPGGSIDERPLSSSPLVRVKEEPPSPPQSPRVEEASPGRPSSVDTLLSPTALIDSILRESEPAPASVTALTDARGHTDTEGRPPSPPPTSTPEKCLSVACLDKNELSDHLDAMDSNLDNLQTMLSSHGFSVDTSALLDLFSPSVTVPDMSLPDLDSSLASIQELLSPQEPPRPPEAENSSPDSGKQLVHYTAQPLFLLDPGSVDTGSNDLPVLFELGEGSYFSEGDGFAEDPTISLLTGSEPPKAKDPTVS
# In short: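 HepG2 cells transfected with cis-promoter reporter units sensing endogenous transcription factor activity; reporter mRNA quantified 24 h post-dose by RT-PCR and capillary electrophoresis of 6-FAM-labelled products. Bidirectional fitting against DMSO.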
# [9] = ATG_PBREM_CIS: Attagene CIS-FACTORIAL HepG2 Assay for human Phenobarbital-responsive Enhancer Module (PBREM) (AID 2282955); details: HepG2 PBREM cis-reporter, Attagene multiplexed transcription; actives raise or lower the signal
# In short: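 HepG2 cells transiently transfected with multiple cis-regulated reporter transcription units; endogenous factor activity at the PBREM element measured as reporter mRNA 24 h after dosing, via RT-PCR and capillary electrophoresis of fluorescent fragments; bidirectional fitting versus DMSO.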
# [10] = target: Paired box protein Pax-6 (Homo sapiens) (UniProt P26367); experiment: ATG_Pax6_CIS: Attagene CIS-FACTORIAL HepG2 Assay for human Paired Box 6 (PAX6) (AID 2282956); details: HepG2 CIS-FACTORIAL PAX6 reporter transcription, RNA readout; actives raise or lower the signal
# Sequence of Paired box protein Pax-6 (Homo sapiens) (P26367 whole entry, looked up): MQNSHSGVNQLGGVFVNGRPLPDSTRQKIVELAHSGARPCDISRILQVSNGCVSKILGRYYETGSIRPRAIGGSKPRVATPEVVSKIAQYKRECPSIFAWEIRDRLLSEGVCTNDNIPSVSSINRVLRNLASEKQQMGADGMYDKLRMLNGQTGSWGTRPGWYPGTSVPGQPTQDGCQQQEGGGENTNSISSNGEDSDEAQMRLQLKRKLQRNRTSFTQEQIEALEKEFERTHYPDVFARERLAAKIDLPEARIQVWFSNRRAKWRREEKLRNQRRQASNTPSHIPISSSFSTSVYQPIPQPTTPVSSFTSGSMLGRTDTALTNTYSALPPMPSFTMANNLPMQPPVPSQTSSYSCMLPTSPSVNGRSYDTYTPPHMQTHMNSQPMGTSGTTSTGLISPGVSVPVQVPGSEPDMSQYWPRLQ
# In short: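 Fluorescent RT-PCR products separated by capillary electrophoresis report PAX6-linked promoter mRNA in HepG2 cells 24 h post-dose. Curves fitted bidirectionally, DMSO as negative control.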
# [11] = ATG_PXRE_CIS: Attagene CIS-FACTORIAL HepG2 Assay for human Pregnane X Receptor Element (PXRE) (AID 2282957); details: HepG2 Attagene CIS-FACTORIAL PXRE reporter, mRNA; actives raise or lower the signal
# In short: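 After a 24 h chemical incubation, total RNA from transfected HepG2 cells was reverse-transcribed and reporter cDNA amplified, FAM-labeled, HpaI-digested and sized by capillary electrophoresis. DMSO served as baseline for bidirectional curve fitting.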
# [12] = ATG_PPRE_CIS: Attagene CIS-FACTORIAL HepG2 Assay for human Peroxisome Proliferator-activated Response Element (PPRE) (AID 2282958); details: HepG2 PPRE cis-element reporter, Attagene transcription factor profiling; actives raise or lower the signal
# In short: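 HepG2 cells transiently transfected with multiplexed cis-element reporter units measure endogenous transcription factor activity. After 24 h compound exposure, reporter mRNA is quantified by RT-PCR, 6-FAM labeling, HpaI digestion and capillary electrophoresis; bidirectional fits are made against DMSO baseline.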
# [13] = ATG_Sox_CIS: Attagene CIS-FACTORIAL HepG2 Assay for human SRY-box transcription factor (SOX) (AID 2282960); details: HepG2 Attagene cis-factorial SOX reporter, mRNA; actives raise or lower the signal
# In short: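 HepG2 cells transiently transfected with cis-element-driven multiple reporter transcription units, dosed 24 h; reporter mRNA measured by RT-PCR, FAM labelling, HpaI digestion and capillary electrophoresis. Bidirectional fit versus DMSO baseline.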
# [14] = target: Transcription factor Sp1 (Homo sapiens) (UniProt P08047); experiment: ATG_Sp1_CIS: Attagene CIS-FACTORIAL HepG2 Assay for human Specificity Protein 1 (Sp1) (AID 2282961); details: HepG2 Sp1 cis-reporter transcription, actives raise or lower the signal
# Sequence of Transcription factor Sp1 (Homo sapiens) (P08047 whole entry, looked up): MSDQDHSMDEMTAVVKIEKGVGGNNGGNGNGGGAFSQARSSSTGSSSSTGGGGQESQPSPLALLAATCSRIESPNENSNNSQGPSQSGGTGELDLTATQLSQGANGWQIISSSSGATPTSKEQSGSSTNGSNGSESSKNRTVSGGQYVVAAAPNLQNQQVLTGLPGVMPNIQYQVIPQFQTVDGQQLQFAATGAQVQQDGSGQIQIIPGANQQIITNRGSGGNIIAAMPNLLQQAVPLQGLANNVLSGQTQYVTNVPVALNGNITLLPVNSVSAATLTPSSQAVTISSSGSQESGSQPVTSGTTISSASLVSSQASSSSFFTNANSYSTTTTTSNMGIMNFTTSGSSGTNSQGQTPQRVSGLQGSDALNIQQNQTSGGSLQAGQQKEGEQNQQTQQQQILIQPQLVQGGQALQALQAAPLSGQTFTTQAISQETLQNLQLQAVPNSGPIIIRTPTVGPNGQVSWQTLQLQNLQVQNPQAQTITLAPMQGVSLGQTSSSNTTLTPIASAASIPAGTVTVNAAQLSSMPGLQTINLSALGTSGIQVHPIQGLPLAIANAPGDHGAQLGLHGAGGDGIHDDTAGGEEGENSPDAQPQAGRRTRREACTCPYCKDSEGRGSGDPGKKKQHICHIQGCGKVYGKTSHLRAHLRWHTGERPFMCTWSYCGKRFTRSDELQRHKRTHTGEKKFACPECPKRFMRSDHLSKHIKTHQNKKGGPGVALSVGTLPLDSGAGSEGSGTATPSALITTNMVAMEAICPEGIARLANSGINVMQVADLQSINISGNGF
# In short: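 HepG2 cells transiently transfected with multiple reporter transcription units driven by cis-regulatory elements; Sp1-responsive reporter mRNA measured 24 h after dosing by RT-PCR and capillary electrophoresis fluorescence, fitted bidirectionally against DMSO baseline.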
# [15] = ATG_SREBP_CIS: Attagene CIS-FACTORIAL HepG2 Assay for human Sterol Regulatory Element Binding (SREBP) (AID 2282962); details: HepG2 Attagene cis-factorial SREBP reporter, mRNA; actives raise or lower the signal
# In short: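 Endogenous factor activity is measured in HepG2 through multiplexed reporter units under cis-element control. Following a 24 h incubation, reporter transcripts are reverse-transcribed, PCR-amplified and sized by capillary electrophoresis; activity is fitted in both directions relative to DMSO.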
# [16] = target: Signal transducer and activator of transcription 3 (Homo sapiens) (UniProt P40763); experiment: ATG_STAT3_CIS: Attagene CIS-FACTORIAL HepG2 Assay for human Signal Transducer and Activator of Transcription 3 (STAT3) (AID 2282963); details: HepG2, Attagene cis-factorial STAT3 reporter transcription; actives raise or lower the signal
# Sequence of Signal transducer and activator of transcription 3 (Homo sapiens) (P40763 whole entry, looked up): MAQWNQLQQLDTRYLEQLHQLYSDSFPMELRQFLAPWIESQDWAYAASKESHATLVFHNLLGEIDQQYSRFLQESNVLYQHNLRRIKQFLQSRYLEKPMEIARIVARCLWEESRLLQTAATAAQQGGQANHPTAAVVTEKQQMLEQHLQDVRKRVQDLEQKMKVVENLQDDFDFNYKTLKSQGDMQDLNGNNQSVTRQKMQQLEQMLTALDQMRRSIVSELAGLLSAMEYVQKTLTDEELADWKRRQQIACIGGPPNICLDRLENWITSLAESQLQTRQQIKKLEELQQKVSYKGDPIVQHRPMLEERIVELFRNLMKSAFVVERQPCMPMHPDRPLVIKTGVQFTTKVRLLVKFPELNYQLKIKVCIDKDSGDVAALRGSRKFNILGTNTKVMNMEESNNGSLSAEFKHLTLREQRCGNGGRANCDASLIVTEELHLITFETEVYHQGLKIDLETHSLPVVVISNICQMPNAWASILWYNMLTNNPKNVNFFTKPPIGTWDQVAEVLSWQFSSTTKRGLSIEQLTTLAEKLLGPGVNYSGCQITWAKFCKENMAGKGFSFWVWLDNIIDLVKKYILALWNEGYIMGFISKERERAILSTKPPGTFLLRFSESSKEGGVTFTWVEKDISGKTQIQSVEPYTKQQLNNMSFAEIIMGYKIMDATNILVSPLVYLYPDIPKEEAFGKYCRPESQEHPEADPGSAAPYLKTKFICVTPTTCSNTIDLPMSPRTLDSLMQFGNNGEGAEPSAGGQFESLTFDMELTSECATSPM
# In short: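 HepG2, MRTU-transfected, 24 h dosing. RNA → RT → PCR → FAM label → HpaI → CE. Bidirectional fit vs DMSO.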
# [17] = ATG_TA_CIS: Attagene CIS-FACTORIAL HepG2 Assay for human TA Basal Promoter (AID 2282964); details: HepG2 Attagene CIS-factorial TA basal promoter reporter; actives raise or lower the signal
# In short: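 HepG2 cells transiently transfected with multiple reporter units under cis promoter elements, reporting endogenous transcription factor activity; this endpoint tracks the TA basal promoter as background control. Reporter mRNA after 24 h dosing measured by RT-PCR/capillary electrophoresis; bidirectional fits versus DMSO.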
# [18] = ATG_TCF_b_cat_CIS: Attagene CIS-FACTORIAL HepG2 Assay for human T-Cell-Factor with beta-catenin (TCF/b-cat) (AID 2282965); details: HepG2 TCF/beta-catenin cis-reporter transcription, actives raise or lower the signal
# In short: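 In this cis-format system, transfected HepG2 cells report endogenous transcription factor activity. Readout after 24 h exposure is reporter transcript abundance from RT-PCR and capillary electrophoresis, analysed for gain or loss of signal versus DMSO.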
# [19] = ATG_MRE_CIS: Attagene CIS-FACTORIAL HepG2 Assay for human Metal Responsive Element (MRE) (AID 2282954); details: HepG2 MRE cis-reporter transcription, Attagene multiplex; actives raise or lower the signal
# In short: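 Cells were transfected with cis-promoter reporter transcription units, then dosed for 24 h. RNA was reverse-transcribed, amplified, fluorescently labelled and resolved by capillary electrophoresis, and activity was fitted in both directions relative to DMSO.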
# [20] = ATG_RORE_CIS: Attagene CIS-FACTORIAL HepG2 Assay for human RAR-related Orphan Receptor Element (RORE) (AID 2282959); details: HepG2 Attagene cis-factorial RORE reporter, mRNA; actives raise or lower the signal
# In short: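 HepG2 cells transiently transfected with multiple cis-element reporter transcription units, exposed to chemical for 24 h. Reporter mRNA quantified by RT-PCR, 6-FAM primer-extension labeling, HpaI digestion and capillary electrophoresis; bidirectional fit versus DMSO baseline.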
smiles,measurement,setting,value
BrC1CCC(Br)C(Br)CCC(Br)C(Br)CCC1Br (stereo not drawn),outcome,[1],inactive
same,outcome,[2],inactive
same,AC50,[3],87 µM (active)
same,outcome,[4],inactive
same,outcome,[5],inactive
same,outcome,[6],inactive
same,AC50,[7],87 µM (active)
same,outcome,[8],inactive
same,outcome,[9],inactive
same,AC50,[10],20.5 µM (active)
same,AC50,[11],0.95 µM (active)
same,outcome,[12],inactive
same,outcome,[13],inactive
same,AC50,[14],87 µM (active)
same,AC50,[15],53.7 µM (active)
same,outcome,[16],inactive
same,outcome,[17],inactive
same,outcome,[18],inactive
C=CC(=O)OCCn1c(=O)n(CCOC(=O)C=C)c(=O)n(CCOC(=O)C=C)c1=O,AC50,[1],24.4 µM (active)
same,AC50,[2],33.4 µM (active)
same,AC50,[3],13 µM (active)
same,outcome,[4],inactive
same,outcome,[5],inactive
same,AC50,[6],16.8 µM (active)
same,outcome,[7],inactive
same,AC50,[8],54.2 µM (active)
same,AC50,[19],9.48 µM (active)
same,outcome,[9],inactive
same,AC50,[10],15.7 µM (active)
same,outcome,[11],inactive
same,outcome,[13],inactive
same,AC50,[14],8.63 µM (active)
same,outcome,[15],inactive
same,AC50,[16],27 µM (active)
same,outcome,[17],inactive
same,AC50,[18],9.02 µM (active)
CSc1nnc(C(C)(C)C)c(=O)[nH]1,outcome,[1],inactive
same,outcome,[2],inactive
same,outcome,[3],inactive
same,outcome,[4],inactive
same,outcome,[5],inactive
same,outcome,[6],inactive
same,outcome,[7],inactive
same,outcome,[8],inactive
same,outcome,[19],inactive
same,outcome,[9],inactive
same,outcome,[10],inactive
same,outcome,[11],inactive
same,outcome,[12],inactive
same,outcome,[20],inactive
same,outcome,[13],inactive
same,outcome,[14],inactive
same,outcome,[15],inactive
same,outcome,[16],inactive
same,outcome,[17],inactive
same,outcome,[18],inactive
Cc1ccc2sc3cccc(C)c3c2c1,outcome,[1],inactive
same,outcome,[2],inactive
same,outcome,[3],inactive
same,outcome,[4],inactive
same,outcome,[5],inactive
same,AC50,[6],52.9 µM (active)
same,outcome,[7],inactive
same,outcome,[8],inactive
same,outcome,[19],inactive
same,outcome,[9],inactive
same,outcome,[10],inactive
same,outcome,[11],inactive
same,outcome,[20],inactive
same,outcome,[13],inactive
same,outcome,[14],inactive
same,outcome,[15],inactive
same,outcome,[16],inactive
same,outcome,[17],inactive
same,outcome,[18],inactive
CC(CCO)CCc1ccccc1 (stereo not drawn),outcome,[1],inactive
same,outcome,[2],inactive
same,outcome,[3],inactive
same,outcome,[4],inactive
same,outcome,[5],inactive
same,outcome,[6],inactive
same,outcome,[7],inactive
same,outcome,[8],inactive
same,outcome,[10],inactive
same,AC50,[11],41.1 µM (active)
same,outcome,[12],inactive
same,outcome,[14],inactive
same,outcome,[15],inactive
same,outcome,[16],inactive
same,outcome,[17],inactive
same,outcome,[18],inactive
CC1(C)CCC(C)(C)c2cc(C(=O)Nc3ccc(C(=O)O)cc3)ccc21,AC50,[1],4.75 µM (active)
same,outcome,[2],inactive
same,AC50,[3],100 µM (active)
same,outcome,[4],inactive
same,outcome,[5],inactive
same,AC50,[6],55.1 µM (active)
same,outcome,[7],inactive
same,AC50,[8],157 µM (active)
same,AC50,[19],74.5 µM (active)
same,outcome,[9],inactive
same,AC50,[10],85 µM (active)
same,AC50,[11],53.9 µM (active)
same,AC50,[12],43.7 µM (active)
same,AC50,[20],32.7 µM (active)
same,outcome,[13],inactive
same,outcome,[14],inactive
same,outcome,[15],inactive
same,outcome,[16],inactive
same,AC50,[17],27.7 µM (active)
same,AC50,[18],48.2 µM (active)
Cc1ncc([N+](=O)[O-])n1C,outcome,[1],inactive
same,outcome,[2],inactive
same,outcome,[3],inactive
same,outcome,[4],inactive
same,outcome,[5],inactive
same,outcome,[6],inactive
same,outcome,[7],inactive
same,outcome,[8],inactive
same,outcome,[19],inactive
same,outcome,[9],inactive
same,outcome,[10],inactive
same,AC50,[11],53.2 µM (active)
same,outcome,[13],inactive
same,outcome,[14],inactive
same,outcome,[16],inactive
same,outcome,[17],inactive
same,outcome,[18],inactive
